Data taken from PubChem BioAssay AID624504 (Sanford-Burnham Center for Chemical Genomics, 2012).
In all, about 5,000 compounds went through this assay and about 3,900 (78%) were called active. Cut-off read from the data, not from the text of the source: active = inhibition above about 22%; inactive = the rest. So high a share suggests a set chosen from earlier hits. Not all results are given here.

test: fluorescence retest of MPTP screen hits in isolated mitochondria, single concentration (AID 624504); conditions: membrane potential, Rhodamine 123 fluorescence, at 10 µM, stronger effect = higher value;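 note: 0% = DMSO vehicle and 100% = positive control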

inhibition, inactive:
Clc1ccc(-c2cc(C3CCNCC3)[nH]n2)c(Cl)c1 -10.4%
Fc1ccc(N2N=C(c3cccs3)CC2c2ccco2)c(F)c1 (centres undefined) -15.1%
O=[N+]([O-])c1cc(Cl)cc(/C=N/NC(=S)Nc2cc(S(=O)(=O)N3CCOCC3)ccc2Cl)c1O 5.99%
CCCC(C(=O)OCCN(CC)CC)(c1ccccc1)c1ccccc1 4.44%
Oc1c(Cl)cc(Cl)c(Cl)c1Cc1c(O)c(Cl)cc(Cl)c1Cl 16.1%
CCCCCCc1cc2cc(-c3nnc(-c4ccccc4)o3)c(=O)oc2cc1O 1.15%
NC(N)=N/N=C/c1ccc(Cl)c([N+](=O)[O-])c1 -8.15%
CCCCCCCCCCCCN1C(=O)CSC1c1cccnc1 (centres undefined) 19.9%
CN(C)Cc1ccc(F)cc1Sc1cc(Cl)ccc1Cl -3.35%
O=C(Nc1cccc(C(F)(F)F)c1)c1ccc(N2CCNCC2)c([N+](=O)[O-])c1 -27%
O=C(COC(=O)c1ccccc1NC(=O)c1ccco1)Nc1ccc2c(c1)OC(F)(F)O2 16.6%
CCCc1[nH]nc2c1C(c1c(C)nn(-c3ccccc3)c1Cl)C(C#N)=C(N)O2 (centres undefined) -3.33%
FC(F)(F)COc1nc(N2CCCCC2)nc(N2CCNCC2)n1 -11.8%
C=C1c2c(Cl)ccc(O)c2C(O)=C2C(=O)[C@]3(O)C(O)=C(C(N)=O)C(=O)[C@@H](N(C)C)[C@@H]3[C@@H](O)C12 (some centres undefined) -13.7%
CCCCN(CCCC)CCC(O)c1cc2c(Cl)cc(Cl)cc2c2cc(C(F)(F)F)ccc12 (centres undefined) -7.09%
NC[C@H](Cc1ccccc1)NCCc1cc(C(F)(F)F)cc(C(F)(F)F)c1 -12%
CCCCC(=O)NNC(=S)NC(=O)C(c1ccccc1)c1ccccc1 -2.85%

inhibition, active:
CCN1/C(=C\c2ccc3ccccc3[n+]2CC)Sc2cc(C)ccc21 96.3%
COC(=O)c1ccc(NC(=O)c2ccccc2NS(=O)(=O)c2ccccc2)cc1 93.2%
O=C(Cc1ccc(-n2c(=O)[nH]c3ccccc3c2=O)cc1)N1CCN(c2cccc(Cl)c2)CC1 49.8%
N#C[C@]1(S(=O)(=O)c2ccccc2)C[C@@H]2ON=C(c3cccc(Br)c3)[C@@H]2C1 90.7%
O=[N+]([O-])c1ccc(N/N=C/c2ccccc2)cc1 81.9%
O=C(Nc1nc(-c2ccc3c(c2)OCO3)cs1)c1ccncc1 42.8%
COc1ccc(NS(=O)(=O)c2cc(NC(=O)CC(=O)c3ccc([N+](=O)[O-])cc3)ccc2C)cc1 66.5%
Cc1cc(C)cc(NC(=S)NCc2ccc(F)cc2)c1 57.4%
COc1cc(NC(=O)Nc2ccc(C)cc2)cc([N+](=O)[O-])c1 95.5%
COc1cc(NC(=O)c2ccccc2NS(=O)(=O)c2ccc(Cl)s2)cc(OC)c1 75.8%
COc1ccccc1Oc1ccc(S(=O)(=O)Nc2cccnc2)cc1 70.1%
CCSc1nsc(NC(=O)Nc2cccc(C(C)=O)c2)n1 83.6%
FC(F)Oc1ccc(NC(=S)NCc2ccco2)cc1Cl 97.6%
Cn1nccc1NC(=O)Nc1ccc(OC(F)(F)F)cc1 73.2%
COc1ccc(NS(=O)(=O)c2ccc(Oc3c(C#N)cccc3C#N)cc2)cc1 75.8%
Cc1cccc(NC(=S)Nc2ccc(Cl)c(Cl)c2)c1 90.8%
COc1ccc2oc(-c3cccc(NC(=O)CSc4ccc(Cl)cc4)c3)nc2c1 70.8%
Cc1cc(C)cc(NS(=O)(=O)c2ccc(Oc3ncc(C(F)(F)F)cc3Cl)cc2)c1 93.4%
Cc1cccc(COc2ccccc2/C=N/Nc2ccc([N+](=O)[O-])cc2)c1 81.5%
O=C(NC(Nc1nc2ccc([N+](=O)[O-])cc2s1)(C(F)(F)F)C(F)(F)F)c1ccccc1 81.4%
O=[N+]([O-])c1cc(Br)c(O)c(/C=N/Nc2nc3ccccc3s2)c1 65.6%
CCn1c(CNC(=O)c2cc(OC)c(OC)c(OC)c2)cc2cc(C)ccc21 72.8%
O=C(Cc1cccc2ccccc12)NNC(=O)Nc1ccc(Cl)cc1 85.8%
COc1cc(CC(=O)Nc2nc(-c3ccc(F)c(F)c3)cs2)cc(OC)c1OC 93.2%
Cc1ccc(Sc2ccc(NC(=O)c3ccc(F)cc3)cc2C#N)cc1 99.4%
Cc1ccccc1C(=O)NC(=S)Nc1ccc(N2CCN(C(=O)c3ccccc3)CC2)cc1 81.8%
CCc1cc2c(NC3CCCC3)ncnc2s1 59.8%
COc1cccc(CNS(=O)(=O)c2ccc3c(c2)CC(C)N3C(=O)C2CCC2)c1 (centres undefined) 91.1%
CC(=O)c1ccc(NC(=O)Nc2ccc([N+](=O)[O-])cc2C)cc1 90.3%
O=C(NNc1ccccc1Cl)C(O)(c1cccc(C(F)(F)F)c1)c1cccc(C(F)(F)F)c1 83.9%
O=C(Nc1ccc2ccccc2c1)Nc1ccc2snnc2c1 47.9%
S=C(Nc1cccc(Cl)c1)Nc1ccc2cn[nH]c2c1 92.7%
c1ccc(-c2cc3c(NCC4COc5ccccc5O4)ncnc3s2)cc1 (centres undefined) 70.6%
O=C(CCN1C(=O)/C(=C/c2cccs2)SC1=S)NNC(=O)c1cccc(O)c1 49%
S=C(NCc1ccc(Cl)cc1)NC1CCCCC1 92.6%
CSc1nsc(NC(=O)Nc2ccccc2)n1 89.7%
COc1ccc(Cn2c(=O)sc3ccccc32)cc1OC 38.6%
CN(c1ccccc1)S(=O)(=O)c1cccc(NC(=O)Cc2ccc(Cl)cc2)c1 81.2%
O=C(Nc1ccccc1)c1ccccc1NC(=O)C(F)(F)F 85%
Cc1cc(C)c(SCCc2ccncc2)c(C)c1 95.5%
Cc1ccc(Nc2c3c(nc4ccccc24)CCC3)cc1 76.8%
Cc1oc2c(F)c(F)c(F)c(F)c2c1S(=O)(=O)Nc1cccc(C(F)(F)F)c1 83.5%
Cc1[nH]n(-c2cccc(Cl)c2)c(=O)c1-c1ccc(Cl)cc1 98.6%
S=C(NCC1COc2ccccc2O1)Nc1ccc(Br)cc1 (centres undefined) 93.1%
Cc1nn(C)cc1CNC(=O)Nc1ccc(Cl)cc1 96.6%
O=c1c2ccccc2nc2n1C(CSCc1cccc(C(F)(F)F)c1)CS2 (centres undefined) 80.9%
CCc1ccc(NC(=O)Nc2ccncc2)cc1 71.8%
O=C(Nc1nnc(SCc2ccccc2Cl)s1)c1cccc([N+](=O)[O-])c1 79.5%
Fc1ccc2[nH]c3c(N4CCSCC4)ncnc3c2c1 94%
CN(c1cccc(NC(=O)Nc2ccc(Cl)cc2)c1)S(C)(=O)=O 91.2%
O=C(Nc1ccccc1)Nc1nc2ccccc2s1 80.6%
CCOC(=O)N1CCN(C(=O)C2CCN(c3ncnc4c3sc3cccc(F)c34)CC2)CC1 94.4%
O=C(Nc1ccc(C2CC2(Cl)Cl)cc1)c1cccc([N+](=O)[O-])c1 (centres undefined) 78.1%
COc1ccc(C(=O)NC2CCCc3c2cnn3-c2cccc(C)c2C)c(OC)n1 (centres undefined) 84.1%
CC(C)N1C(=S)SC(C)(C)C1n1oc(=O)n(-c2ccc(Cl)c(Cl)c2)c1=O (centres undefined) 80.6%
S=C(NCCCc1ccccc1)Nc1ccc(Br)cc1 91.8%
CCCCCC(O)c1cccc(OCc2ccc3ccccc3n2)c1 (centres undefined) 76.1%
Cc1ccc(F)cc1NC(=O)Cc1nn(C)c(=O)c2ccccc12 29.6%
CCc1cc2c(N3CCN(c4nnc(CC)s4)CC3)ncnc2s1 41.8%
Cc1cc(C(=O)CSc2nc(N)cc(=O)[nH]2)c(C)n1-c1cccc(F)c1 59%
CCOC(=O)c1cc2cc(-c3c(C(=O)OCC)oc4cc(O)cc(O)c4c3=O)ccc2o1 47.3%
Cc1ccc(-c2nc(-c3cccnc3)sc2CC(=O)Nc2ccc(C)c(Cl)c2)cc1 90.8%
N#Cc1c(-c2cccs2)nc(SCC(=O)c2ccc(Br)cc2)[nH]c1=O 61.2%
COc1ccc(NC(=O)Nc2ccc3nsnc3c2)cc1 84.7%
CC(C)OCCCNc1ncnc2c1[nH]c1ccc(F)cc12 110%
COc1cc2c3c(c1)/C(=C1/SC(=S)NC1=O)C(=O)N3C(C)(C)C=C2C 49.1%
O=C(Nc1ccc(Cl)cc1)Nc1ccc(Oc2cccnc2)nc1 94.2%
COc1cc(CNCc2ccc(OC)c3ccccc23)cc(OC)c1OC 75.8%
Cc1cc(C=O)c(C)n1-c1ccc(NC2CCCCC2)c([N+](=O)[O-])c1 41.9%
Oc1c(Br)cccc1/C=N/Nc1c(F)c(F)c(F)c(F)c1F 72.3%
COc1ccccc1CNc1nc(Nc2ccccc2Cl)c2sccc2n1 67%
Cc1nc(CNS(=O)(=O)c2ccc(Oc3ccccc3)cc2)cs1 88.2%
O=c1c(-c2ccc3c(c2)OCCO3)c(C(F)(F)F)oc2cc(O)cc(O)c12 80.7%
FC(F)(F)Oc1ccc(NC(=S)NCc2ccccc2)cc1 90.9%
Cc1ccc(S(=O)(=O)N(CC(=O)Nc2cccc([N+](=O)[O-])c2)Cc2ccc(Cl)cc2)cc1 88.5%
CCN(CC)S(=O)(=O)c1ccc(N(C)Cc2ccc(C(F)(F)F)cc2)nc1 93.6%
Cc1nnc(SC(C(=O)Nc2cc(Cl)cc(Cl)c2)c2ccccc2)[nH]c1=O (centres undefined) 86.5%
Nc1nnc(SCC(=O)Nc2ccc3nc(SCC(=O)Nc4ccccc4)sc3c2)s1 77.9%
O=C(Nc1nc2ccc([N+](=O)[O-])cc2s1)c1ccncc1 20.6%
O=C(c1ccc(N2CCCC2=O)cc1)N1CCN(c2ccc(C(F)(F)F)cc2[N+](=O)[O-])CC1 76%
Cc1ccc(NC(=O)COc2ccc(-n3ccnc3)cc2)cc1Cl 94.1%
CSCCC(NC(=O)c1cc([N+](=O)[O-])cc([N+](=O)[O-])c1)c1nc2ccccc2[nH]1 (centres undefined) 81.7%
O=C(Cc1c(F)cccc1Cl)Nc1ncc([N+](=O)[O-])s1 98.1%
Cc1cccc(NC(=O)Nc2cccc(Oc3c(F)c(F)c(F)c(F)c3F)c2)c1 62.1%
C=CCC1(CC=C)CCCN1C(=O)c1cc(COc2ccc(-n3cncn3)cc2)on1 103%
FC(F)(F)c1cccc(NC(=S)Nc2cccc(Cl)c2)c1 96.6%
O=C(Nc1cccc(Cl)c1)Nc1ccccc1NS(=O)(=O)c1cccs1 89.6%
O=C(CSCc1ccc(Br)cc1)Nc1ccc(S(=O)(=O)N2CCCCCC2)cc1 80.4%
CS(=O)(=O)c1sc(C(=O)NC(=S)Nc2ccc(OC(F)(F)F)cc2)c2c1C=CCC2 71.2%
COc1ccc(S(=O)(=O)Nc2ccc3oc(C)c(C(C)=O)c3c2)cc1 63.9%
COc1ccc(S(=O)(=O)NCCCCOc2ccc(Cl)cc2)cc1 88.4%
COc1ccc(-c2nc3cc(C)ccn3c2NC2CCCCC2)cc1SC1CCCCC1 77.5%
